Source: PubChem BioAssay
An excerpt weighted towards active compounds, which were near 5.9% of everything screened.
HSF1 inh: HSF1 inhibition; NIH3T3-HGL HSE-luciferase, MG132-induced, luminescence 8 h; stronger effect = lower value; activity change, negative = inhibition, % at 7.5 µM (by protocol); actives 0.77% (n = 300,000);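 active = more than half of replicate wells show activity change below -50%, luminescence cut by over half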;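 note: luciferase reports HSF-1 transcriptional activity via heat shock element; 0% = median of DMSO wells and -100% = zero luminescence signal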
HSP90 inh: HSP90 refolding inhibition in rabbit reticulocyte lysate; actives 0.91% (n = 290,000); inhibition, % at 5.6 µM; AID 1789; luciferase refolding luminescence, 3 h;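 active = inhibition above the screen-wide mean plus 3 SD, computed separately per campaign, cut at about 16% in these data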;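 note: 0% = DMSO wells and 100% = 60 µM geldanamycin wells; inhibitors lower the luminescence because luciferase stays unfolded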
DAX1 inh: inhibitors of human orphan nuclear receptor DAX1 (NR0B1). P51843. HEK293 Gal4-DAX1 luciferase reporter, luminescence. inhibition, % at 6.75 µM. actives 0.99% (n = 340,000);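 active = inhibition above the mean over all tested compounds plus 3 SD, cut at about 4.2% in these data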;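 note: 0% = DAX1-transfected cells with DMSO and 100% = empty-vector control cells with DMSO; inhibition shows as a rise in luminescence from relieved DAX1 repression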
Target sequence (P51843 207-470 limits assumed): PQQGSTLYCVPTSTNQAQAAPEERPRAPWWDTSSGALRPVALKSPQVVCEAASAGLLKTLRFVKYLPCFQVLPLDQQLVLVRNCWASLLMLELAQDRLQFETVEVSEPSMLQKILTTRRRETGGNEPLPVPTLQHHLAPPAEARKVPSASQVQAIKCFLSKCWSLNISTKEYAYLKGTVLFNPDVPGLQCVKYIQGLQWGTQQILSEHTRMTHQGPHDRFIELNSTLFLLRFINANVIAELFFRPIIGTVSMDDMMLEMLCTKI
HSF-1 act: increases HSF-1 driven luciferase reporter signal; actives 1.7% (n = 300,000); activation, % at 9 µM; NIH3T3-HGL HSF-1 luciferase reporter, MG132, 8 h; 100% = twice DMSO control signal;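 active = mean replicate activation of at least 50% with a set share of replicates each reaching 50%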;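 note: 0% = median of the neutral control wells and 100% = twice that signal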
FXN GAA850 act: frataxin GAA850 promoter activation; HEK293 lucGAA850 FXN promoter luciferase reporter, 24 h; percent of 10 µM SAHA response; activation, % at 6 µM; actives 0.56% (n = 360,000); AID 540364;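 active = activation above the average of all compounds screened plus 3 SD, cutoff fixed separately per campaign, cut at about 7.5% in these data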;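 note: 0% = DMSO wells and 100% = 10 µM SAHA wells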
AHR activator: activates the human aryl hydrocarbon receptor; activation, % at 5 µM; AID 2796; actives 2.5% (n = 320,000); P35869; AHR-responsive luciferase reporter cells, luminescence; in the data active = activation above about 47%;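 note: 0% = vehicle wells and 100% = reference agonist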
* marks the source's active call; other numbers are inactive results; · = not tested or not shown.

SMILES | HSF1 inh | HSP90 inh | DAX1 inh | HSF-1 act | FXN GAA850 act | AHR activator
COc1ccc(C(C)(C)C)cc1NC(=O)C1=CC=CN2CCS(=O)(=O)N=C12 | · | · | -0.5 | · | -0.5 | 19.5
Cc1ccnc(NC(=O)CSc2cc(=O)n(C)c3ccccc23)c1 | -1.8 | -0.6 | 0.2 | 9.5 | 1.6 | 39.2
COc1cc(/C=C2\CCc3ccccc3C2=O)cc(OC)c1OC | 11.1 | -1.9 | -1.6 | 1.6 | 6.7 | 9.7
O=c1c2[nH]c3ccc(F)cc3c2nc2n1CCCS2 | 10.7 | 0.1 | 0.5 | 5.7 | -1.0 | 71.5*
CCCN1C(=O)/C(=C/c2ccc(N3CCCC3)c(C)c2)NC1=S | 8.6 | -5.9 | -1.7 | 8.5 | -0.1 | 17.5
Cc1ccccc1N=Nc1c(C)[nH]n(C(N)=S)c1=O | 13.1 | 2.0 | -2.1 | -4.6 | 2.3 | 30.1
CCOc1ccccc1N(C(=O)c1snc(C(N)=O)c1N)C(C(=O)NCCC(C)C)c1ccco1 (stereo unspecified) | 14.0 | 4.1 | 0.7 | 36.1 | -5.1 | 5.9
Cc1cc2cc(C)c(NCCNC(=O)c3ccccc3)nc2cc1C | 3.0 | 1.3 | -1.4 | 22.1 | 2.3 | 63.3*
COc1ccccc1C1=NOC(C(=O)N2CCN(C(=O)c3ccco3)CC2)C1 (stereo unspecified) | 1.9 | -4.9 | 0.6 | 13.8 | -0.8 | 3.0
Nc1c(C(=O)NC2CCCC2)sc2nc(-c3cccs3)ccc12 | 47.7 | 3.1 | -1.1 | 55.7* | 2.2 | 12.2
Cc1c(Cl)cccc1N(CC(=O)NC(C)c1ccccc1)S(C)(=O)=O (stereo unspecified) | 4.0 | 2.0 | -1.3 | 11.3 | -0.7 | 1.4
Nc1ccc2oc(-c3cccc(Br)c3)nc2c1 | -2.7 | -2.7 | 0.6 | 15.4 | -1.0 | 16.7
COc1cccc(CNC(=O)C2CCN(S(=O)(=O)c3cccc4nonc34)CC2)c1 | -2.3 | -3.5 | 0.0 | -8.2 | 3.1 | 1.2
COC(=O)c1ccc(/C=C/c2nc3ccccc3c(=O)[nH]2)cc1 | 32.3 | 8.0 | -0.2 | 62.3* | 5.0 | 0.1
O=C(Cn1c2[n+](c3ccccc31)CC(O)CS2)c1ccccc1 (stereo unspecified) | -6.6 | -0.2 | 0.8 | -4.1 | 0.5 | 2.5
N#CCOc1ccccc1/C=C/c1nc2ccccc2c(=O)[nH]1 | 4.6 | -4.0 | -0.1 | 21.2 | 2.4 | 62.0*
N/C(=N\OC(=O)c1cccs1)c1ccc(Cl)cc1 | 16.4 | -5.1 | · | 59.5* | 1.6 | 24.6
COc1ccc(-c2nc3ccccn3c2CN2CCN(c3ccccc3F)CC2)cc1 | -7.5 | 2.5 | 4.4* | -7.5 | 1.1 | 2.3
CCOC(=O)c1c(C)[nH]c(C)c1C(=O)CSc1nc2ccccc2[nH]1 | -5.4 | 5.8 | 0.9 | 11.6 | -0.6 | 58.5*
CCn1c(C)c(/C=N/Nc2nc3ccccc3s2)c2ccccc21 | 14.2 | 2.9 | -0.8 | 53.2* | 2.6 | 44.1
O=C(Nc1nc2ccccc2[nH]1)c1cccc(Br)c1 | 34.8 | 12.4 | 0.3 | 35.7 | 3.0 | 56.6*
CCOc1cc(/C=C/c2nc3cc(C)c(C)cc3s2)ccc1OCC(=O)N1CCOCC1 | 13.2 | 1.1 | -1.4 | 29.1 | 2.3 | 1.7
